# CHX counter-1 = counter-screen for Shiga toxin inhibitors: cycloheximide protein synthesis inhibition | 300,000 compounds, 12% hits | cell reporter, cycloheximide protein synthesis inhibition counterscreen | max response, % | AID 2314; in the data active means max response mostly above about 13%, no sharp cut-off; inactive means mostly below about 14%; further: read at 38.3 µM for the half of the compounds with a filed dose; 0% is about no effect
# Shiga inhibitor = Shiga toxin inhibition; Vero cells, Shiga toxin protein synthesis inhibition reporter; inhibition, % at 38.7 µM; 290,000 compounds, 9.2% hits; in the data active means inhibition mostly above about 28%, no sharp cut-off; inactive means mostly below about 43%; further: 0% is about no effect
# LmPK inh = blocks Leishmania mexicana pyruvate kinase activity. 290,000 compounds, 0.37% hits. Potency, µM (titrated, usually from 57.5 µM), for inactives: at the highest dose activity change, negative = inhibition, usual class: inhibitors. Q27686. purified LmPK, Kinase-Glo ATP luminescence, 1 h; further: potency means the concentration at half of the fitted maximal effect; on the % scale 0 is the no-effect control and ±100 the full control effect
# Target sequence (Q27686 whole entry, looked up): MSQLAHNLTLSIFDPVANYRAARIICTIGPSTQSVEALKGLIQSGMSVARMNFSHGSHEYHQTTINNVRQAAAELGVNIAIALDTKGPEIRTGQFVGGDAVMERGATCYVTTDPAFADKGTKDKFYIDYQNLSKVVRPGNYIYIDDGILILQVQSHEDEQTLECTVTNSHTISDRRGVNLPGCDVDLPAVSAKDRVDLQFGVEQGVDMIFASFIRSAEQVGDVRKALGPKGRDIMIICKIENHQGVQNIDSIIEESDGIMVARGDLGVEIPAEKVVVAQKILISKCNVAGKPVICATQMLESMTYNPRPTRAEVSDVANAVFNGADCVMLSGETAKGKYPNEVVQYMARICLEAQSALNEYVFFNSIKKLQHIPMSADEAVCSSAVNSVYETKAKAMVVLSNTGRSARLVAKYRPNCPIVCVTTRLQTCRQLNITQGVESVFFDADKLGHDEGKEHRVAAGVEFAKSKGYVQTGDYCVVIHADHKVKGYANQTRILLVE
#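 ATP generated from ADP (0.1 mM) and PEP (0.5 mM) by 0.1 nM LmPK over 1 h at room temperature (pH 7.2 imidazole buffer) was detected by coupled luciferase luminescence. Values were normalized to uninhibited and no-enzyme wells.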
# Sm TGR block = blocks Schistosoma mansoni thioredoxin glutathione reductase; Q962Y6; purified TGR, DTNB reduction, TNB absorbance 405 nm; Potency, µM (top dose mostly 114 µM), without a hit: at the top dose activity change, negative = inhibition, most hits filed as inhibitors; 360,000 compounds, 3% hits; AID 485364; further: potency means the concentration at half of the fitted maximal effect; on the % scale 0 is the no-effect control and ±100 the full control effect; nearly all actives have a fitted effect of over 60% in size
#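 TGR 20 nM + NADPH 100 uM (dispensed conc.), cpd preinc 15 min RT; start with NADPH (500 uM addition) then DTNB (15 mM addition). Kinetic TNB absorbance, 405 nm filter. Four-parameter Hill fit across titration.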
# TbPYK inhibitor = T. brucei pyruvate kinase inhibition; Q57TT1; TbPYK enzyme, Kinase-Glo Plus ATP luminescence, 45 min; Potency, µM (titrated, usually from 76.8 µM), inactives show at the highest dose activity, negative = inhibition, most hits filed as inhibitors; 410,000 compounds, 0.12% hits; AID 624173; further: potency means the concentration at half of the fitted maximal effect; on the % scale 0 is the no-effect control and ±100 the full control effect; nearly all actives have a fitted effect of over 50% in size
#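 T. brucei PYK with substrate was exposed to pin-transferred compounds across a concentration series, then started with 130 uM ADP (final). After 45 min at room temperature, Kinase-Glo Plus luminescence was read, normalized and curve-fitted.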
# Giardia FBPA inh = blocks Giardia fructose-bisphosphate aldolase activity | purified Giardia FBPA | AID 2451 | Potency, µM (titrated, usually from 59.6 µM), for inactives: at the top dose activity, negative = inhibition, hits mostly inhibitors | 290,000 compounds, 0.71% hits | A8B2U2; further: potency means the concentration at half of the fitted maximal effect; on the % scale 0 is the no-effect control and ±100 the full control effect; nearly all actives have a fitted effect of over 55% in size
# Target sequence (A8B2U2 whole entry, looked up): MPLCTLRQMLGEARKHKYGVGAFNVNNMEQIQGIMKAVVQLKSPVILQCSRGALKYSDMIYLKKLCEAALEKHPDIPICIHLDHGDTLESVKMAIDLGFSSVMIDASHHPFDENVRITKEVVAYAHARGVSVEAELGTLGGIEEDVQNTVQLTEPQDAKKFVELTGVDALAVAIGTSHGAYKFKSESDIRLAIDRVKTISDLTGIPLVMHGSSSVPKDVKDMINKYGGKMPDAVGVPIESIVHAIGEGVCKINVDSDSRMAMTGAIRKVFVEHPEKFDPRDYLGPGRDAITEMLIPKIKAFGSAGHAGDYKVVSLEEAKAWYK
#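 Giardia FBPA (40 nM reagent) was preincubated 10 min at RT with compound (up to 57.5 uM final), then substrate plus GAPDH/TPI/NAD/arsenate coupling system with diaphorase/resazurin was added; resorufin fluorescence (525/598 nm) was read after 20 min.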
# CHX counter-2 = affects protein synthesis reporter in cycloheximide counter-screen; Potency, µM (top dose mostly 38.3 µM), without a hit: top-dose activity (activation), most hits filed as activators; Cycloheximide counterscreen, protein synthesis reporter, Shiga toxin assay; shares compounds with Shiga inhibitor; 510 compounds, 3% hits; calls by dose curve; further: potency means the concentration at half of the fitted maximal effect; 0% is about no effect
# Numbers without * were called inactive; ? = inconclusive; . = no result given; + = active, no number; [ ] = another dose, or the depositor's remark. The full list was thinned out, with hits kept by preference. Unless noted, the call rests on the fitted dose curve; in most records, active means well fitted curve in the direction sought with a large enough effect; inconclusive means small, poorly fitted or top-dose-only effect, or another doubt; inactive means no such curve, though single readings can be large; an effect the other way counts as inactive or inconclusive.
SMILES,CHX counter-1,Shiga inhibitor,LmPK inh,Sm TGR block,TbPYK inhibitor,Giardia FBPA inh,CHX counter-2
CCOc1ccccc1NC(=O)CCS(=O)(=O)c1cccs1,-3.1,125.6*,6.3%,56.2µM*,-8.3%,-12.0%,-1.9%
COC(=O)[C@@]1(Cc2ccc(F)cc2)[C@H]2c3cc(C(=O)N4CCCC4)n(CCc4ccc(O)c(O)c4)c3C[C@H]2CN1C(=O)c1ccccc1,6.9,52.5*,-1.5%,?,.,-29.6%,0.7%
COc1ccc(NC(=O)c2ccsc2NC(C)=O)cc1,9.2,42.1,-2.6%,-9.7%,6.5%,-18.7%,.
CCn1cc(C(=O)NCc2ccccc2Cl)cn1,8.5,+,9.5%,-1.5%,1.8%,10.6%,0.2%
CCN1CCN(C(=O)c2ccc3c(=O)n(CCC4=CCCCC4)c(=O)[nH]c3c2)CC1,10.7,29.0*,-0.9%,-2.2%,-1.7%,6.5%,?
O=c1[nH]c(=O)n(Cc2ccco2)c2c1C(C(F)(F)F)(C(F)(F)F)N=C(c1ccc(F)cc1)N2,4.9,66.5*,3.5%,1.5%,-0.3%,11.1%,-1.0%
O=C(Nc1cccc(Cl)c1)C1CCN(S(=O)(=O)Cc2ccccc2)CC1,.,.,.,-3.2%,3.6%,.,.
NNC(=O)c1ccc(NS(=O)(=O)c2ccc(Br)cc2)cc1,2.4,28.4*,4.1%,-27.7%,.,-2.0%,4.4%
Cc1onc(-c2ccccc2Cl)c1C(=O)OCC(=O)N1CCN(c2ccccc2)CC1,.,.,.,-11.0%,12.0%,.,.
CCCC(=O)Nc1nnc(SCC(=O)NCc2cccs2)s1,-3.4,12.7,-5.1%,8.8%,-8.0%,1.0%,.
CC1CCCN(c2ccc3nncn3n2)C1 (stereo not drawn),-4.5,-7.6,-5.9%,2.8%,-13.2%,-9.6%,.
Cc1cccc(NC(=O)C2CCCC2)c1,-2.6,35.8*,4.8%,-11.3%,1.5%,-2.7%,2.6%
CC(=O)N/C(=C\c1ccccc1)C(=O)Nc1ccccc1C,8.5,51.6*,-0.5%,.,0.9%,-0.7%,2.0%
CN(Cc1ccccc1)C(=O)c1c[nH]c2ccc(S(=O)(=O)Nc3ccccc3F)cc2c1=O,.,.,.,-15.1%,2.3%,.,.
Fc1ccc(Nc2ncnc3c2nc2n3CCCCC2)c(F)c1,.,.,.,-4.2%,-4.8%,.,.
O=C1c2ccccc2C(=O)c2c(O)ccc(O)c21,.,.,.,.,.,-26.2%,.
C=CCc1cc(C)ccc1OCC(O)CN1CCN(c2ccccc2)CC1 (stereo not drawn),-2.4,32.6*,-1.3%,8.7%,14.3%,?,-0.3%
CCc1ccc(/C=c2\s/c(=C\C(=O)C(C)(C)C)[nH]c2=O)cc1,18.0,-27.9,-2.5%,0.0%,-5.0%,-6.8%,.
COCCCn1c(SCC(=O)OC2CCCCC2)nnc1-c1cccs1,-1.2,86.0*,11.8%,-2.0%,0.6%,-0.6%,-1.6%
Cc1cccc(C(=O)Nc2nnc(-c3ccco3)o2)c1,6.9,-8.3,-8.9%,3.0%,1.8%,17.7%,.
CSc1ccccc1NC(=O)CN(C)CC(=O)NCc1ccccc1,-1.5,-9.8,-0.7%,-0.3%,-0.8%,-0.5%,.
Cc1cc2n(n1)SC(Nc1cc(Cl)ccc1Cl)N2 (stereo not drawn),17.4,35.1*,6.5%,15.8µM*,-9.0%,?,0.5%
O=C(c1ccc(=O)[nH]c1)N1CCN(S(=O)(=O)c2ccc3ccccc3c2)CC1,.,.,.,-1.9%,-10.2%,.,.
O=C1c2ccccc2C(=O)c2c1ccc1c(=O)n(C3CCCCC3)[nH]c21,4.7,26.6*,-3.5%,-2.5%,0.1%,?,-4.9%
CCN=C1S/C(=C\c2cn(CC)c3ccccc23)C(=O)N1CC,-2.4,13.5,-2.2%,-14.2%,-0.3%,-0.6%,.
SMILES,CHX counter-1,Shiga inhibitor,LmPK inh,Sm TGR block,TbPYK inhibitor,Giardia FBPA inh,CHX counter-2
O=C(O)c1ccc2c(c1)C(=O)N([C@H](Cc1ccc(-c3ccccc3)cc1)C(=O)O)C2=O,-0.5,-10.1,.,8.2%,.,?,.
O=C(c1ccco1)N1CCN(c2nc(C3CC3)nc3c2nnn3Cc2ccccc2Cl)CC1,6.2,+,5.0%,1.1%,-0.5%,4.3%,1.1%
COc1ccc(OC)c(C(=O)Nc2ccc3[nH]ccc3c2)c1,.,.,.,.,-6.7%,.,.
Cc1ccc(-c2nc(CNC(=O)Nc3ccccc3)c(C)o2)cc1,.,.,.,1.6%,0.9%,.,.
CC(=O)c1cccc(NC(=O)Cn2nc(C(F)(F)F)c3c2CCC3)c1,.,.,.,5.6%,1.0%,.,.
O=C(CCS(=O)(=O)c1cccs1)Nc1ccc(C(=O)NCc2cccs2)cc1,7.4,28.9*,1.1%,-1.0%,10.0%,2.9%,-2.4%
O=C(CSc1nnc(-c2cccnc2)o1)Nc1ccccc1Br,-5.0,-5.1,5.4%,-2.3%,5.0%,-5.4%,.
O=C(Cn1ncc2c(=O)oc3ccccc3c21)N(Cc1ccco1)C1CCCCC1,1.0,47.6*,5.9%,-23.7%,4.3%,-1.3%,-2.4%
COc1cc(NC(=O)CCNS(=O)(=O)c2ccc3c(c2)CCN3C(=O)C2CC2)cc(OC)c1,.,.,.,5.8%,2.3%,.,.
CC(=O)c1ccccc1Oc1ncnc(N)c1[N+](=O)[O-],2.0,29.2*,2.8%,-19.4%,4.2%,-0.2%,0.4%
CCOC(=O)c1ccc(NC(=O)Nc2ccn(C)n2)cc1,12.7,46.6*,-9.8%,-0.1%,-2.6%,0.6%,?
C/C(=N/NC(=O)c1ccncc1)c1c[nH]c2ccccc12,7.4,48.2,-8.0%,-1.5%,0.6%,-13.1%,.
O=C(c1cccnc1)c1cc2ccccc2[nH]1,2.7,+,-3.7%,-14.6%,2.5%,-0.5%,5.5%
CCOC(=O)c1c(C)[nH]c(C2=NNC(=NC3CC3)SC2)c1C,10.4,32.0*,-22.4%,8.6%,7.94µM*,-8.5%,0.0504µM*
O=C(CCn1c(=O)c2cccn2c2cccnc21)NCc1ccccc1F,.,.,.,-0.9%,-5.0%,.,.
O=C(Cn1cc(S(=O)(=O)Cc2ccc(F)cc2)c2ccccc21)NCCc1ccccc1,.,.,.,0.8%,2.1%[15.4 µM],.,.
CC(=O)c1cccc(NC(=O)c2ccc(NC(=O)CCS(=O)(=O)c3cccs3)cc2)c1,-5.7,32.8*,-5.8%,1.7%,2.3%,-6.6%,1.7%
O=C(NCc1ccccc1Cl)c1cnc2ccccc2n1,-1.2,45.8*,4.9%,-0.7%,-3.3%,-8.6%,6.8%
CCCCOC(=O)c1ccc(N=Nc2c(C)c(C#N)c(O)[nH]c2=O)cc1,7.8,46.6*,-1.2%,0.2%,-1.3%,-13.5%,?
CC(C)(C)c1ccc(-n2nc(C(N)=O)c(O)cc2=O)cc1,-0.4,-2.9,-1.5%,-0.2%,-18.4%,-8.2%,.
